By inhibition is commonly meant the change of the read-out against control, counted positive when it falls. A word on the viability: it is a read-out of living cells in per cent, often relative to untreated cells.

In assay [1] the test system is Hepatitis C virus NS3 helicase. The assay is described as follows: HCV NS3 helicase inhibitors, primary screen, biochemical, fluorescence polarization, LOPAC1280 library (AID 687035; in the data active = inhibition above about 37%). The following applies: Purified HCV NS3 helicase, Cy5-dT15 ssDNA binding fluorescence polarization; stronger effect = higher value; concentration not given here. On the technique in general: Polarisation of emitted light reports the rotation of a fluorescent probe.

Assay [2] in a line: Cy5 fluorescence quenching or enhancement artefacts, artefact control for HCV NS3 helicase inhibitor project, biochemical, LOPAC1280 (AID 687037; call rule not given here). The following applies: Cy5-DNA-NS3h complex fluorescence interference counterscreen. (The purpose of a counterscreen is to sort out artefacts and off-target activity.)
Assay [3] in a line: stimulators of nuclear beta-catenin in C2C12, primary screen, imaging, WNT3A-conditioned medium, mouse C2C12, NPC library (AID 1117326; in the data active = nuclear beta-catenin stimulation mostly above about 4.2%, no sharp cut-off; inactive = mostly below about 10%). The following applies: stronger effect = higher value.
The nature of assay [4]: stimulators of insulin release from INS-1E, primary screen, cell-based, 5 mM glucose, NPC library (AID 1117329;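 active = compound raises insulin release from rat beta cells at 5 mM glucose, no numeric limit stated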). Conditions: rat INS-1E insulin secretion, at 10 µM, stronger effect = higher value.
Assay [5] in a line: growth inhibition of GSK3B-pretreated HCT116 cells – cell-based, CellTiter-Glo, 0.2 to 20 µM (AID 1117336;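 active = compounds lowering colon cancer cell viability after pretreatment blocking the GSK3B kinase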). The following applies: HCT116 viability after GSK3B inhibitor, at 20 µM, stronger effect = higher value. (In general: In ATP-based viability assays light output follows the ATP content of the culture.)
A short description of assay [6]: inhibition of endothelial tube formation, primary screen, imaging, VEGF stimulated, CD31 staining, tube area, NPC library (AID 1117340;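 active = compound that reduces growth-factor-driven endothelial tube area in a mixed cell culture, no cutoff stated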). Conditions: VEGF-stimulated ADSC/ECFC co-culture, at 10 µM, stronger effect = higher value.
Assay [7] can be described thus: glucagon-like peptide 1 release enhancers, primary assay, NCI-H716 cell line, NPC library (AID 1117341;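 active = compound raises GLP1 secretion from the human gut endocrine cells, with no numeric limit stated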). Conditions: NCI-H716 cells, at 10 µM, stronger effect = higher value.
A short description of assay [8]: HCT116 colon cancer cell growth inhibition, primary screen, CellTiter-Glo luminescence, NPC library (AID 1117342;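 active = compounds that lower survival of HCT116 colon cancer cells in the luminescence readout, no numeric limit stated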). The following applies: at 20 µM (top of the series).
Assay [9] in a line: CellTiter-Glo luminescent readout of SW480 viability loss, NPC library primary (AID 1117343;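 active = compounds that lower viability of the colon cancer cells in the luminescence readout, with no numeric limit stated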). The following applies: CellTiter-Glo luminescence; at 20 µM (top of the series).
A short description of assay [10]: decreased DLD-1 cellular survival, CellTiter-Glo luminescent readout, NPC compound collection, primary HTS (AID 1117346;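 active = compounds that lower survival of DLD-1 colon cancer cells in the luminescence readout, no cutoff given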). The following applies: DLD-1 viability, CellTiter-Glo luminescence; at 20 µM (top of the series).
Assay [11] concerns the target 6-phosphogluconate dehydrogenase, decarboxylating (Homo sapiens) (UniProt P52209). As to the kind of experiment: 6PGD enzyme inhibitors, primary screen, biochemical, human, recombinant enzyme, NADPH absorbance (AID 1159550;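 active = at least 20% inhibition of 6-phosphogluconate dehydrogenase activity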). Conditions: recombinant 6PGD, NADPH absorbance 341 nm; at 10 µM; stronger effect = higher value.
Assay [12] in a line: liver-stage malaria parasite growth inhibition, primary screen, cell-based, HepG2, luciferase luminescence, HepG2 viability (AID 624349).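 Note: 100% = mean of DMSO negative control wells on the same plate.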 The following applies: P. berghei liver stage in HepG2, luciferase luminescence, concentration not given here; parasite load remaining: stronger effect = lower value; viability: measured here: HepG2 viability without parasites.
Assay [13] is described as follows: Cy5 fluorescence interference with SSB-bound oligo, artefact control for HCV NS3 helicase inhibitor project, biochemical, NIH Clinical Collection, E. coli SSB (AID 743268; call rule not given here).
Assay [14] concerns Hepatitis C virus NS3 helicase. As to the kind of experiment: HCV NS3 helicase inhibitors, primary screen, biochemical, fluorescence polarization, NIH Clinical Collection (AID 743270; call rule not given here). Conditions: NS3 helicase binding to Cy5-dT15 DNA, stronger effect = higher value, concentration not given here.
Assay [15] has as its target Single-stranded DNA-binding protein (Escherichia coli (strain K12)) (UniProt P0AGE0). The assay is described as follows: E. coli SSB displacement from DNA, counter-screen for HCV NS3 helicase inhibitor project, biochemical, fluorescence polarization, NIH Clinical Collection (AID 743271; in the data active = inhibition above about 28%). The following applies: stronger effect = higher value, concentration not given here.
Assay [16] can be described thus: fluorescence interference in NS3h assay format, artefact control for HCV NS3 helicase inhibitor project, biochemical, NIH Clinical Collection (AID 743272; call rule not given here;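 note: HCV NS3 helicase with a Cy5 labelled single stranded DNA probe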). The following applies: fluorescence interference counterscreen, stronger effect = lower value.

The structures appear in SMILES notation. “And” between values parts separate entries of the source, which are not always exact repeats. Equal values may be shown once. The source made the active and inactive calls. Cut-off read from the data, not from the text of the source, unless noted: active = parasite load remaining mostly below about 12% (no sharp cut-off); inactive = mostly above about 10%.

6-phosphogluconate dehydrogenase, decarboxylating (Homo sapiens), sequence (P52209 whole entry, looked up): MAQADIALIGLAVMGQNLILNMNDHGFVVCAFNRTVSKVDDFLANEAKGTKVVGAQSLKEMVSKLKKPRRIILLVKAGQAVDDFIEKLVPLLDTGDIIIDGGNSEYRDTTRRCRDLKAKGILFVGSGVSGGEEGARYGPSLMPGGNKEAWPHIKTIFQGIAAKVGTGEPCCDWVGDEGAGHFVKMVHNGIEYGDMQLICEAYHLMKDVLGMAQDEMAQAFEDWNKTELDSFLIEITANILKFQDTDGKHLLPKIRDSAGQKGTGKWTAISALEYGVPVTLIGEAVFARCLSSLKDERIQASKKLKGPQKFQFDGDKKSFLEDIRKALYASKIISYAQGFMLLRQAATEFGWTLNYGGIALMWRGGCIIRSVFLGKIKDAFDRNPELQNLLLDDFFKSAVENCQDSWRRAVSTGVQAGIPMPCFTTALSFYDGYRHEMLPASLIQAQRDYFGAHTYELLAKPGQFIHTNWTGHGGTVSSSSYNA

On to `CCC1(C)CC(=O)NC1=O` (stereo not drawn), for which the inhibition is 0% (inactive) in assay [1] and -0.667% (inactive) in assay [11]. Moreover, the fluorescence ratio (interference) in [2] is 1 (inactive). Also, the nuclear beta-catenin stimulation in assay [3] (at 10 µM) is 0.2% (inactive); in [3] (stimulation, at 2 µM), -0.3%. Moreover, in [4], the insulin secretion stimulation was 0% (inactive). Moreover, the viability decrease in assay [5] is -17.5% (inactive). For the same compound, the tube area decrease in [6] is -2.9% (inactive). The GLP1 secretion stimulation in assay [7] was -2.3% (inactive). The inhibition of viability in [8] was -5.57% (inactive). Moreover, the viability decrease (inhibition) was -27.9% (inactive) in assay [9] and -7.1% (inactive) in assay [10].
On to `Oc1c(Cl)cc(Cl)c(Cl)c1Cc1c(O)c(Cl)cc(Cl)c1Cl`, for which the parasite load remaining in assay [12] is -3.37% (inactive) and -0.17% (inactive) and -0.05% (inactive). For the same compound, the viability in [12] is 54.9% and 42.6% and 53.4%. The fluorescence ratio is 1.01 (inactive) in [13] and 0.92 (inactive) in [16]. For the same compound, the inhibition in [14] is 15.9% (inactive); in assay [15], 20.1% (inactive); in assay [11] it was -10.3% (inactive). The nuclear beta-catenin stimulation was 15% (inactive) in [3] (at 10 µM) and 8.3% in assay [3] (stimulation, at 2 µM). Further, the insulin secretion stimulation in assay [4] is -3.4% (inactive). The viability decrease in assay [5] is 117% (active). For the same compound, the tube area decrease in assay [6] is 108% (active). Moreover, the GLP1 secretion stimulation in [7] was 17.4% (inactive). In addition, the inhibition of viability in [8] was 124% (active). In addition, the viability decrease (inhibition) is 149% (active) in [9] and 101% (active) in [10].
Take `CC(CN(C)C)CN1c2ccccc2CCc2ccccc21` (stereo not drawn): in assay [12], the parasite load remaining is 54.2% (inactive) and 101% (inactive) and 48.3% (inactive). For the same compound, the viability in assay [12] is 103% and 83.8% and 93.4%. Moreover, the values for the inhibition in [1] and in assay [11] were -4% (inactive) and 13.6% (inactive), respectively. Further, in assay [2], the fluorescence ratio (interference) is 1 (inactive). The nuclear beta-catenin stimulation in [3] (at 10 µM) was -1.5% (inactive); in [3] (stimulation, at 2 µM), -0.7%. In addition, the insulin secretion stimulation in [4] was 2.4% (inactive). In addition, the viability decrease in assay [5] is -139% (inactive). In addition, the tube area decrease in assay [6] was 13.4% (inactive). The GLP1 secretion stimulation in assay [7] is 4.5% (inactive). The inhibition of viability in assay [8] is 55.4% (active). Further, the viability decrease (inhibition) is 136% (active) in assay [9] and 1.5% (inactive) in assay [10].
For the compound `O=C1CCc2cc(OCCCCc3nnnn3C3CCCCC3)ccc2N1`, the parasite load remaining in assay [12] was 56.8% (inactive) and 129% (inactive) and 31.4% (inactive). Further, the viability in assay [12] is 104% and 87.2% and 96.2%. The inhibition is -1% (inactive) in [1] and 1.01% (inactive) in assay [11]. In addition, in assay [2], the fluorescence ratio (interference) was 1 (inactive). The nuclear beta-catenin stimulation in assay [3] (at 10 µM) was 1.1% (inactive); in assay [3] (stimulation, at 2 µM) it was 1%. In assay [4], the insulin secretion stimulation was -1.5% (inactive). The viability decrease in [5] was -19.3% (inactive). Also, the tube area decrease in [6] was 0.2% (inactive). In addition, the GLP1 secretion stimulation in [7] is -1.1% (inactive). In [8], the inhibition of viability was -0.27% (inactive). The viability decrease (inhibition) in [9] was 36.4% (inactive); in assay [10] it was -12.1% (inactive).
For the compound `CCN(CC)CCOCCOC(=O)C1(c2ccccc2)CCCC1`, the inhibition in [1] is 0% (inactive); in assay [11], 1.3% (inactive). The fluorescence ratio (interference) in assay [2] is 1 (inactive). Moreover, the nuclear beta-catenin stimulation is -0.6% (inactive) in assay [3] (at 10 µM) and -0.4% in assay [3] (stimulation, at 2 µM). The insulin secretion stimulation in assay [4] is 60% (active). Also, the viability decrease in [5] is 19.3% (inactive). For the same compound, the tube area decrease in assay [6] is -3.1% (inactive). Moreover, the GLP1 secretion stimulation in assay [7] is 5.7% (inactive). In addition, the inhibition of viability in [8] is 56.4% (active). The results for the viability decrease (inhibition) in assay [9] and in assay [10] were 20.6% (inactive) and 62.5% (active), respectively.

The values above are taken from PubChem BioAssay.
